{"source": "the supplement of paper PMC7695840", "data": [{"tested_on": "Staphylococcus aureus MW2 delta-mecA (mecA-)", "assay": "normalized GFP fluorescence (growth of mecA- strain) (fraction of control range); higher = more growth of mecA- strain", "conditions": "compound concentration: 150 uM; cefoxitin: subinhibitory; fluorescent label: GFP", "summary_of_the_method": "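Compound at 150 μM (1.5% DMSO) in 1536-well plates received 5 µL/well of pre-induced S. aureus MW2 cells mixed 1:1, gene-carrying with DsRed and gene-deleted with GFP, in LB with a daily-set subinhibitory antibiotic dose, single replicate. After 20 h unshaken at 37 °C, 90% humidity, DsRed (540/590) and GFP (485/520) were measured and scaled per plate between single-strain control medians. Plates with high untreated ratios and rows with DsRed/GFP >10 were excluded.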", "values": [{"smiles": "CCC(C)CCCCC(=O)NC(CCN)C(=O)NC(C(=O)NC(CCN)C(=O)NC1CCNC(=O)C(C(C)O)NC(=O)C(CCN)NC(=O)C(CCN)NC(=O)C(CC(C)C)NC(=O)C(Cc2ccccc2)NC(=O)C(CCN)NC1=O)C(C)O", "note": "(stereo not given)", "normalized GFP fluorescence": 0.159}, {"smiles": "CN1C2CCCC1CC(NC(=O)c1nn(C)c3ccccc13)C2", "note": "(stereo not given)", "normalized GFP fluorescence": 0.718}, {"smiles": "CC12CC3CC(C)(C1)CC(N)(C3)C2", "normalized GFP fluorescence": 0.384}, {"smiles": "CC(=O)[C@@]1(O)CC[C@H]2[C@@H]3CCC4=CC(=O)CCC4=C3[C@@H](c3ccc(N(C)C)cc3)C[C@@]21C", "note": "[Ulipristal]", "normalized GFP fluorescence": 0.57}, {"smiles": "CCN(CC)CC#CCOC(=O)C(O)(c1ccccc1)C1CCCCC1", "note": "(stereo not given)", "normalized GFP fluorescence": 0.0426}, {"smiles": "CC(N/C(=N\\C#N)Nc1ccncc1)C(C)(C)C", "note": "(stereo not given)", "normalized GFP fluorescence": 0.124}, {"smiles": "COC(=O)[C@@H]1CC2=CC(=O)CC[C@]2(C)[C@@]23O[C@@H]2C[C@@]2(C)[C@@H](CC[C@@]24CCC(=O)O4)[C@H]13", "note": "[Eplerenone]", "normalized GFP fluorescence": 0.583}, {"smiles": "O=c1ccn([C@@H]2O[C@H](CO)[C@@H](O)[C@H]2O)c(=O)[nH]1", "note": "[Uridine]", "normalized GFP fluorescence": 0.265}, {"smiles": "Cc1cc2c(s1)Nc1ccccc1N=C2N1CCN(C)CC1", "normalized GFP fluorescence": 0.695}, {"smiles": "CCN1CCC[C@H]1CNC(=O)c1cc(S(N)(=O)=O)ccc1OC", "note": "[Levosulpiride (Levogastrol)]", "normalized GFP fluorescence": 0.447}, {"smiles": "CC1=C(/C=C/C(C)=C/C=C/C(C)=C\\C(=O)O)C(C)(C)CCC1", "normalized GFP fluorescence": 0.0602}, {"smiles": "CNC(C)C1CCC(N)C(OC2C(N)CC(N)C(OC3OCC(C)(O)C(NC)C3O)C2O)O1", "note": "(stereo not given)", "normalized GFP fluorescence": 0.397}, {"smiles": "COCCCOc1cc(C[C@@H](C[C@H](N)[C@@H](O)C[C@H](C(=O)NCC(C)(C)C(N)=O)C(C)C)C(C)C)ccc1OC", "normalized GFP fluorescence": 0.131}, {"smiles": "C1CNCCN1", "normalized GFP fluorescence": 0.806}, {"smiles": "CCCc1nc2c(C)cc(-c3nc4ccccc4n3C)cc2n1Cc1ccc(-c2ccccc2C(=O)O)cc1", "normalized GFP fluorescence": 0.106}, {"smiles": "c1ccc([C@H]2CN3CCSC3=N2)cc1", "normalized GFP fluorescence": 0.522}, {"smiles": "CCOC(=O)C1=C[C@]2(CC)CCCN3CCc4c(n1c1ccccc41)[C@@H]32", "normalized GFP fluorescence": 0.593}, {"smiles": "Clc1ccc2c(c1)C(N1CCNCC1)=Nc1ccccc1O2", "normalized GFP fluorescence": 0.114}, {"smiles": "Cc1cnc(NC(=O)C2=C(O)c3ccccc3S(=O)(=O)N2C)s1", "normalized GFP fluorescence": 0.204}, {"smiles": "NC(N)=Nc1nc(CSCC/C(N)=N/S(N)(=O)=O)cs1", "normalized GFP fluorescence": 0.53}]}]}
